MARV entry inh = inhibitors of Marburg virus binding or cell entry; Marburg virus pseudotyped entry inhibition, cell reporter; Potency, µM (top dose mostly 37.8 µM), for the others: top-dose activity change, negative = inhibition, hits mostly inhibitors; hit rate 1.8% among 300,000; AID 540276; calls by dose curve; tested in HEK293 cells
LASV entry inh = blocks Lassa virus binding to or entry into cells. Potency, µM (titrated, usually from 37.9 µM), for inactives: at the top dose activity change, negative = inhibition, usual class: inhibitors. Lassa virus pseudotype entry inhibition, cell reporter. AID 540256. hit rate 1.2% among 300,000; calls by dose curve; tested in HEK293 cells; also: nearly all actives have a fitted effect of over 50% in size
Vaccinia Venus = inhibitors of vaccinia virus (Venus reporter); Vaccinia virus Venus reporter expression, fluorescence; Potency, µM (titrated, usually from 36.5 µM), for the others: at the top dose activity change, negative = inhibition, usual class: inhibitors; hit rate 0.46% among 330,000; calls by dose curve; tested in A549 cells; also: nearly all actives have a fitted effect of over 30% in size
VACV mCherry inh = vaccinia inhibition (mCherry reporter); Vaccinia virus mCherry reporter infection, fluorescence; Potency, µM (top dose mostly 36.5 µM), inactives show top-dose activity change, negative = inhibition, actives largely listed as inhibitors; hit rate 0.63% among 310,000; AID 720579; calls by dose curve; tested in A549 cells; also: nearly all actives have a fitted effect of over 35% in size
Starred values were filed as active, the others as inactive; i = inactive; ? = inconclusive; / = not tested or not shown; [ ] = dose if it differs, or a comment. Sampled rows, rich in hits. Any-hit rate of the full collection: about 2.5%. % is scaled to controls: 0 for no effect and ±100 for the full control effect; potency is read from the fitted curve at half-maximal effect.

SMILES | MARV entry inh | LASV entry inh | Vaccinia Venus | VACV mCherry inh
CNc1ccc2oc(C[C@H]3O[C@]4(CC[C@H]3C)O[C@H]([C@H](C)C(=O)c3ccc[nH]3)[C@H](C)C[C@H]4C)nc2c1C(=O)O | 0.71µM* | / | / | /
CCN(c1ccccc1)S(=O)(=O)c1ccc(OC)c(NC(=O)C2=NN(c3ccccc3)C(=O)CC2)c1 | ? | 0.32µM* | -16% | -8%
O=C(CN(c1cccc(C(F)(F)F)c1)S(=O)(=O)c1ccc(Cl)c([N+](=O)[O-])c1)NCc1ccccc1 | 23µM* | ? | -13% | -12%
Cc1ccccc1NC(=NCCCN1CC1)Nc1ccccc1C | 2.2µM* | 13µM* | ? | -27%
Cc1nn(C(C)(C)C)c(OC(=O)c2ccc3c(c2)OCO3)c1S(=O)(=O)c1ccccc1 | ? | 8.9µM* | ? | /
CCn1nc(C)c(CN2Cc3ccccc3OC(c3ccccc3OC)C2)c1C (stereo not given) | / | / | -5% | -13%
COc1cccc(C(=O)NCC2Cc3cccc(-c4nc(C)cnc4C)c3O2)c1OC (stereo not given) | / | / | 50% | 26%
O=c1c2ccccc2c(-c2n[nH]c(=S)o2)nn1Cc1ccccc1 | 11% | -7% | / | /
COc1ccc(-c2ccnc(-n3ncc(C(=O)NC(C)(C)CO)c3C3CC3)n2)cc1F | / | / | -9% | -15%
COc1cc(CN2CCC3(CCC(CNC(=O)c4cc(C)nn4C)O3)CC2)ccc1F (stereo not given) | / | / | -21% | i
COc1cc(=O)n2c(c1C(=O)N(C)Cc1nccs1)CCN(Cc1c(F)ccc(F)c1F)CC2 | / | / | -2% | -8%
CCOc1cc(CNCc2ccccn2)cc(Cl)c1OCC | -2%[46.1 µM] | -4%[46.1 µM] | -13% | i
Cc1nc(SCC(=O)Nc2ccc(S(=O)(=O)N3CCOCC3)cc2)c2c(C)c(C)sc2n1 | ? | 1.1µM* | ? | -13%
N=c1c(C(=O)NCc2ccco2)cc2c(=O)n3ccccc3nc2n1Cc1ccccc1 | ? | -6% | -31% | /
Cc1noc(C)c1COc1ccccc1C(=O)Nc1cccc(S(=O)(=O)N(C)C)c1 | -17% | 0% | -6% | -13%
CN(C)c1ccc(/C=C/c2ccc3ncccc3c2)cc1 | / | / | -5% | 27%
COc1ccc(C(=O)Nc2ccc(OCC(F)(F)C(F)F)c(C(F)(F)F)c2)cc1OC | ? | 18µM* | ? | ?
CN(C1CCCCC1)S(=O)(=O)c1ccc(NC(=O)c2ccc(Br)o2)cc1 | -13% | 11µM* | ? | /
Cc1noc(N)c1C(=O)Nc1ccccc1F | -2% | -1% | 7.9µM* | i[1.46 µM]
CCOc1ccc(NC(=O)CC2C(=O)N(c3ccc(OC)cc3)C(=O)N2CCc2cccs2)cc1 (stereo not given) | ? | 7.3µM* | -10% | -17%
O=C(Nc1sc2c(c1C(=O)Nc1ccc(Cl)cc1)CCCC2)c1cccs1 | / | -1%[46.1 µM] | ? | 13µM*
S=C1N(c2ccccc2)C(c2ccccc2)N2CCCN12 (stereo not given) | -1% | 18µM* | -9% | -10%
CC(C)[C@@H](OCc1ccccc1)[C@H](C)CON=C1[C@H]2CCn3c(=O)n(-c4ccccc4)c(=O)n3[C@@H]2[C@H](O)[C@@H]2O[C@H]12 | 25%[14.2 µM] | / | / | /
CC(=O)Nc1ccc(S(=O)(=O)O)c2cc(S(=O)(=O)O)c(N=Nc3ccc(N=Nc4ccc(S(=O)(=O)O)cc4)c4ccc(S(=O)(=O)O)cc34)c(O)c12 | / | / | -19% | -19%
Oc1cccc2ccc(Nc3ccccn3)nc12 | ? | 23µM* | / | /
SMILES | MARV entry inh | LASV entry inh | Vaccinia Venus | VACV mCherry inh
COc1ccc(C(CCNCc2ccc(N(C)C)cc2)c2ccccc2OC)cc1 (stereo not given) | ? | 16µM* | -26% | ?
COc1cc(C=CC(=O)c2ccccc2)cc(OC)c1OC | / | / | -6% | 5%
c1ccc(COc2ccc(OCCCN3CCCC3)cc2)cc1 | 13µM* | ? | -16% | -4%
C#CCn1c(S(=O)(=O)Cc2ccc(OC)cc2)nc(-c2ccccc2)c1-c1ccccc1 | 4.1µM* | ? | -15% | ?
O=[N+]([O-])c1ccc(S(=O)(=O)NCCN2CCOCC2)cc1 | 0%[46.1 µM] | 1% | -2% | i
CCn1cc2nc(SCC(=O)Nc3ccc(OC)cc3OC)n(Cc3ccc(Cl)cc3)c(=O)c2n1 | ? | ? | -22% | -17%
CCOC(=O)N1CCN(C(=O)c2cc(S(=O)(=O)N3CCc4ccccc43)ccc2OC)CC1 | -10% | 1.8µM* | -11% | i
COc1cc2c(cc1OC)[C@@H]1O[C@](CCCCN3C(=O)c4ccccc4C3=O)(C2)OC2=C1C(=O)c1ccccc1C2=O | -9%[14.2 µM] | / | / | /
COC(=O)N[C@@H](C=Cc1ccccc1)C[N+](=O)[O-] | 7%[14.2 µM] | / | / | /
NC(CCc1ccccc1)c1csc(Nc2cnccn2)n1 (stereo not given) | / | / | ? | 10µM*
c1ccc(-c2nnc(NC3=NCCC3)o2)cc1 | ? | 7.1µM* | -8% | -10%
COc1ccc(NC(=O)CSc2nc(SC)ns2)cc1 | ? | -4%[46.1 µM] | ? | 11µM*
